Source: PubChem BioAssay AID1851 (National Center for Advancing Translational Sciences (NCATS), 2009)
Among all 16,000 compounds or so, about 5,100 (32%) were called active. Roughly 25% stayed inconclusive and do not appear here. Calls come from the whole dose curve; as a rule, active = well fitted curve in the direction sought with a large enough effect; inconclusive = small, poorly fitted or top-dose-only effect, or effect the other way; inactive = no such curve, though single readings can be large or run the other way. The list shows a part of the results.

target: Cytochrome P450 3A4 (Homo sapiens) (UniProt P08684); test: Cytochrome panel assay with activity outcomes; details: recombinant CYP, pro-luciferin dealkylation, luminescence, p450-cyp3a4; series mostly up to 57.1 µM; activity, negative = inhibition: at the top concentration
Sequence (P08684 whole entry, looked up): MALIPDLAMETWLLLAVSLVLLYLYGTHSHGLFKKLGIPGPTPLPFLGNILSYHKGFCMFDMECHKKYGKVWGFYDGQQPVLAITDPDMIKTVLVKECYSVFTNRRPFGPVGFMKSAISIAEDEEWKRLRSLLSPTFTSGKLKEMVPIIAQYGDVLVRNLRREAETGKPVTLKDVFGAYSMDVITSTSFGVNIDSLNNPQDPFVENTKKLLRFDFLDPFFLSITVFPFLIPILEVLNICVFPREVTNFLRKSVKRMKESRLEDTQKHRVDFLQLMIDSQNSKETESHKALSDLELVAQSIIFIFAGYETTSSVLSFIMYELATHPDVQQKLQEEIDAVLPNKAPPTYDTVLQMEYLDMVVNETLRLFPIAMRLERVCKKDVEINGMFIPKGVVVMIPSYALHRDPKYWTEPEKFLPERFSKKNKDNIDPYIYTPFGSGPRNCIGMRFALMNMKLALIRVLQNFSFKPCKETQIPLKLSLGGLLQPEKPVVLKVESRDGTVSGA
% is set by controls: 0 for no effect and ±100 for the full control effect.

SMILES	AC50	activity, negative = inhibition
C=CCSc1nc(C)cc(/C=C\c2ccccc2)c1C#N	4.47 µM (active)	–
O=C(O)c1ccccc1Nc1cccc(OCc2ccc3ccccc3n2)c1	1.58 µM (active)	–
CN1CCN(c2ncc3nc(-c4ccc(Cl)cc4)c(=O)n(CCC#N)c3n2)CC1	–	10.9% (inactive)
COc1ccc(C(C(=O)NCc2ccccc2)N(Cc2cccs2)C(=O)c2cnccn2)cc1 (configuration not stated)	0.708 µM (active)	–
COc1ccc2[nH]cc(CCNc3ncncc3-c3ccccc3Cl)c2c1	0.398 µM (active)	–
COc1ccccc1CNc1ccnc(-c2c(C)noc2C)n1	5.01 µM (active)	–
Cc1ccc2c(c1)-c1c(cnn1CC(=O)O)CO2	–	-4.22% (inactive)
CC1CCN(C(=O)CSc2nc3cccnc3n2C)CC1	–	-6.97% (inactive)
COc1cc(C(=O)NC(=S)Nc2cccc(-c3cc4ccccc4oc3=O)c2)cc(OC)c1OC	6.31 µM (active)	–
CN(C)C(=O)c1ccc(-c2cncnc2NCCc2cnc[nH]2)cc1	6.31 µM (active)	–
Cn1c(-c2ccc(F)cc2)cnc1NCc1cccc(F)c1	8.91 µM (active)	–
CCC(NC(=O)c1ccccc1NC(=O)c1ccco1)C(=O)NC1CCCCC1 (configuration not stated)	6.31 µM (active)	–
O=C(CS(=O)(=O)c1cccc(Cl)c1)Nc1ccccc1Cl	6.31 µM (active)	–
CON(C)C(=O)c1nnc2c(n1)[nH]c1ccccc12	–	-23% [at 11.4 µM] (inactive)
COCCNc1ncnc2ccc(-c3cccc(NS(C)(=O)=O)c3)cc12	15.8 µM (active)	–
COc1cccc(C(=O)NCCN2CCOCC2)c1	–	-9.86% (inactive)
Cc1nc2c(O)cccc2c(=O)[nH]1	–	-15.4% (inactive)
COc1cccc(NC(=O)CSc2nc3ccccc3cc2Cc2ccccc2)c1	3.55 µM (active)	–
COC(=O)[C@@]1(Cc2ccc(F)cc2)[C@H]2c3cc(C(=O)N(C)C)n(Cc4ccc(Cl)c(C(F)(F)F)c4)c3C[C@H]2CN1C(=O)c1ccccc1	2 µM (active)	–
O=C(Cc1ccccc1)N/N=C/C=C/c1cccc([N+](=O)[O-])c1	–	-11.9% (inactive)
CC(=O)Nc1ccccc1C(=O)C(=O)O	–	-8.44% (inactive)
CCOc1ccc(C(=O)Nc2ccc(Cl)cn2)cc1Cl	inactive	–
N/C(=N\O)c1cn([C@@H]2O[C@@H](CO)[C@H](O)[C@@H]2O)c2ncnc(NO)c12	–	-7.27% [at 11.4 µM] (inactive)
Cc1cc(C)n(C(=O)CCCCCCCCC(=O)n2nc(C)cc2C)n1	4.47 µM (active)	–

SMILES	AC50	activity, negative = inhibition
COc1cccc(N=c2oc3c(C)ncc(CO)c3cc2C(N)=O)c1	17.8 µM (active)	–
COc1ccc(NC(=O)c2cc(C(C)C)on2)cc1OC	–	-5.54% (inactive)
C(=C1/CCCC2=C1Nc1ncnn1C2c1ccccc1)/c1ccccc1 (configuration not stated)	–	30.7% (inactive)
N[C@H](C(=O)O)c1ccc(O)c(C(=O)O)c1	–	-10.6% (inactive)
O=C(CSc1nc2ccccc2s1)N1c2ccccc2Sc2ccc(C(F)(F)F)cc21	6.31 µM (active)	–
Cc1ccc(S(=O)(=O)N2CCC(C(=O)NCc3cccnc3)CC2)cc1	3.16 µM (active)	–
Cc1ccc(C(C)C)n1C(=O)OC(C)(C)C	–	-18.1% [at 11.4 µM] (inactive)
Cc1noc(C)c1-c1ccc2ncnc(N(C)C)c2c1	–	-29.5% (inactive)
O=C(CSc1nc2ccccc2c(=O)n1NC(=O)Cc1ccccc1)NCc1ccccc1Cl	5.62 µM (active)	–
CC(C)(C)NC(=O)NC(=O)CSc1nnc2ccccn12	–	13.5% (inactive)
O=C(O)CC1(CC(=O)O)Nc2ccccc2SC1=O	–	-8.21% [at 11.4 µM] (inactive)
O=C1CSC(c2ccccn2)N1c1ccc(Cl)c(Cl)c1 (configuration not stated)	–	11% (inactive)
COc1cccc(-c2cncnc2NCc2cccc(C)c2)c1	0.398 µM (active)	–
COC(=O)COc1ccc2c(-c3cccc([N+](=O)[O-])c3)cc(=O)oc2c1	–	-28.1% (inactive)
NC(=NCCCCCCN=C(N)/N=C(\N)Nc1ccc(Cl)cc1)/N=C(\N)Nc1ccc(Cl)cc1	–	-12.9% [at 25.6 µM] (inactive)
O=C(CSc1nnc(SCc2cccc3ccccc23)s1)c1ccc2c(c1)OCO2	2.82 µM (active)	–
CCCc1cc2c(n1CCc1ccc(Cl)cc1)C(C)C1CN(C(=O)c3ccccc3)C(C)(C(=O)OC)C21 (configuration not stated)	5.01 µM (active)	–
O=C(CCn1c(=O)[nH]c2ccsc2c1=O)Nc1ccc(F)c(F)c1	–	10.8% (inactive)
Nc1nc(Cl)nc2c1ncn2[C@@H]1O[C@@H](CO)[C@@H](O)[C@H]1O	–	3.91% (inactive)
Nc1nc(N)nc(CC(=O)O)n1	–	-10.1% [at 11.4 µM] (inactive)
CC1(C)OC(=O)C(=CNCC(O)c2ccccc2)C(=O)O1 (configuration not stated)	–	20.4% [at 11.4 µM] (inactive)
CCCCCC(=O)O[C@H](CC(=O)O)C[N+](C)(C)C	–	-10.6% (inactive)
CC[C@@H](CS(=O)(=O)O)[N+](=O)[O-]	–	-18% [at 11.4 µM] (inactive)
